Results reported in PubChem BioAssay AID1159580 (chemical genetic matrix, 2015).
Several values for one entry are separate records, joined by “and”; a condition that tells them apart may be missing. Equal entries are not always repeated. In all, about 5,500 compounds went through this assay and about 2,000 (36%) were called active. Not shown: some 18% with an inconclusive outcome. No stated cut-off is given here; in the data, active means normalized growth mostly below about 0.91 (no sharp cut-off); inconclusive means no clear call, values can overlap the other calls; inactive means mostly above about 0.92. Some of the results follow.

Assay: chemical genetic growth profiling, strain panel (AID 1159580);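 further: tested at 20 µM; growth read once vehicle control cultures reached saturation at 30 °C; 1 = growth at the plate median or of vehicle wells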
Conditions: S. cerevisiae deletion strains, growth OD

Measured: normalized growth

C[C@@H]1CC2C3C[C@H](F)C4=CC(=O)C=C[C@]4(C)[C@@]3(F)[C@@H](O)C[C@]2(C)[C@@]1(O)C(=O)COC(=O)C(C)(C)C (some centres not stated)
inactive: locus YAL021C, strain ccr4, stronger effect = lower value 0.995 | locus YAL026C, strain drs2, stronger effect = lower value 1 | locus YAL030W, strain snc1, stronger effect = lower value 0.98 | locus YBL061C, strain skt5, stronger effect = lower value 0.994 | locus YBR009C, strain hhf1, stronger effect = lower value 0.972 | locus YBR021W, strain FUR4, stronger effect = lower value 1.01 | locus YBR023C, strain chs3, stronger effect = lower value 0.983 | locus YBR171W, strain sec66, stronger effect = lower value 0.998 | locus YBR229C, strain ROT2, stronger effect = lower value 1 | locus YBR231C, strain swc5, stronger effect = lower value 0.98 | locus YBR279W, strain paf1, stronger effect = lower value 0.986 | locus YCL011C, strain gbp2, stronger effect = lower value 1.01 | locus YCL016C, strain dcc1, stronger effect = lower value 0.995 | locus YCL029C, strain bik1, stronger effect = lower value 0.992 | locus YCL069W, strain vba3, stronger effect = lower value 1 | locus YCR088W, strain abp1, stronger effect = lower value 1.01 | locus YDL005C, strain med2, stronger effect = lower value 1 | locus YDL035C, strain GPR1, stronger effect = lower value 0.982 | locus YDL040C, strain nat1, stronger effect = lower value 0.985 | locus YDL074C, strain BRE1, stronger effect = lower value 1 | locus YDL101C, strain DUN1, stronger effect = lower value 1.01 | locus YDL134C, strain PPH21, stronger effect = lower value 0.98 | locus YDL185W, strain tfp1, stronger effect = lower value 1 | locus YDL192W, strain arf1, stronger effect = lower value 1.01 | locus YDR001C, strain nth1, stronger effect = lower value 0.998 | locus YDR069C, strain doa4, stronger effect = lower value 0.991 | locus YDR101C, strain arx1, stronger effect = lower value 0.97 | locus YDR137W, strain rgp1, stronger effect = lower value 1 | locus YDR150W, strain NUM1, stronger effect = lower value 0.999 | locus YDR159W, strain sac3, stronger effect = lower value 0.991 | locus YDR162C, strain NBP2, stronger effect = lower value 0.987 | locus YDR195W, strain ref2 0.911 | locus YDR297W, strain sur2, stronger effect = lower value 0.993 | locus YDR318W, strain mcm21, stronger effect = lower value 1.01 | locus YDR334W, strain swr1, stronger effect = lower value 1 | locus YDR335W, strain msn5, stronger effect = lower value 0.995 | locus YDR388W, stronger effect = lower value 1.01 | locus YDR392W, strain spt3, stronger effect = lower value 1 | locus YDR502C, strain sam2, stronger effect = lower value 1 | locus YEL003W, strain gim4, stronger effect = lower value 1 | locus YEL037C, strain rad23, stronger effect = lower value 0.994 | locus YEL061C, strain CIN8 (second series), stronger effect = lower value 1.01 | locus YEL061C, strain CIN8, stronger effect = lower value 1 | locus YER015W, strain faa2, stronger effect = lower value 0.996 | locus YER016W, strain bim1, stronger effect = lower value 0.99 | locus YER110C, stronger effect = lower value 1.02 | locus YER111C, strain swi4, stronger effect = lower value 0.999 | locus YER155C, strain BEM2 (second series), stronger effect = lower value 0.991 | locus YER155C, strain BEM2, stronger effect = lower value 1.01 | locus YER167W, strain BCK2, stronger effect = lower value 0.997 | locus YFR010W, strain ubp6, stronger effect = lower value 0.997 | locus YGL078C, strain dbp3, stronger effect = lower value 1.01 | locus YGL086W, strain mad1, stronger effect = lower value 0.983 | locus YGL167C, strain pmr1, stronger effect = lower value 0.989 | locus YGL173C, strain kem1, stronger effect = lower value 0.994 | locus YGL227W, strain vid30, stronger effect = lower value 1.01 | locus YGL240W, strain doc1, stronger effect = lower value 0.971 | locus YGL248W, strain PDE1, stronger effect = lower value 1.01 | locus YGL253W, strain hxk2, stronger effect = lower value 1.01 | locus YGR135W, strain pre9, stronger effect = lower value 1.05 | locus YGR252W, strain gcn5, stronger effect = lower value 1.06 | locus YHR013C, strain ard1, stronger effect = lower value 0.965 | locus YHR027C, strain rpn1, stronger effect = lower value 0.998 | locus YHR030C, strain SLT2, stronger effect = lower value 1 and 0.992 | locus YHR079C, strain IRE1 (second series), stronger effect = lower value 1 | locus YHR079C, strain IRE1, stronger effect = lower value 0.972 | locus YHR094C, strain hxt1, stronger effect = lower value 1.01 | locus YHR129C, strain ARP1, stronger effect = lower value 1.01 | locus YHR142W, strain chs7, stronger effect = lower value 1.01 | locus YHR200W, strain rpn10, stronger effect = lower value 1 | locus YIL066C, strain RNR3, stronger effect = lower value 0.997 | locus YIL073C, strain SPO22, stronger effect = lower value 0.995 | locus YIL125W, strain kgd1, stronger effect = lower value 1 | locus YIR030C, strain dcg1, stronger effect = lower value 1 | locus YJL092W, strain hpr5, stronger effect = lower value 1 | locus YJL095W, strain BCK1 (second series), stronger effect = lower value 0.989 | locus YJL095W, strain BCK1, stronger effect = lower value 1.03 and 0.963 | locus YJL115W, strain asf1, stronger effect = lower value 0.993 | locus YJL129C, strain trk1, stronger effect = lower value 1 | locus YJL134W, strain LCB3, stronger effect = lower value 1 | locus YJL154C, strain vps35, stronger effect = lower value 0.997 | locus YJL164C, strain tpk1, stronger effect = lower value 0.989 | locus YJL166W, strain qcr8, stronger effect = lower value 0.966 | locus YJL168C, strain set2, stronger effect = lower value 1.01 | locus YJL187C, strain SWE1 (second series), stronger effect = lower value 1 | locus YJR043C, strain POL32, stronger effect = lower value 0.983 | locus YJR066W, strain TOR1, stronger effect = lower value 0.944
